Several values for one entry are separate records, joined by “and”; a condition that tells them apart may be missing. Equal values may be shown once. Results filed as inconclusive are left out. Activity calls are given as the source filed them. Unless noted, the call rests on the fitted dose curve.

Data on five compounds can be found in PubChem BioAssay (NCATS).

For assay [1], the target named is Estrogen receptor (Homo sapiens) (UniProt P03372). In words: qHTS assay for small molecule antagonists of estrogen receptor alpha signaling (AID 588513; active means well fitted curve in the direction sought with a large enough effect in the signal ratio, with a control signal flat, not every such curve was filed as active; the % refers to the signal ratio; further: on the % scale 0 is the no-effect control and ±100 the full control effect). A digest of the protocol:
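ER-alpha-UAS-bla GripTite HEK 293 cells in medium with 2% charcoal/dextran-treated FBS were preincubated 4 h at 37 C, dosed with compound (1:2 titration), stimulated with 0.5nM 17-beta-estradiol for 18 h, then read by CCF4 beta-lactamase fluorescence.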

Assay [2] has the same target. In words: qHTS assay for small molecule agonists of estrogen receptor alpha signaling (AID 588514).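 Further: 0% = vehicle only and 100% = reference agonist; nearly all actives have a fitted effect of over 70% in size.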 An outline of the steps:
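Cells were plated at 5000/well, incubated 4 hrs at 37 C, dosed with compound titration series, incubated 18 hrs at 37 C, loaded with CCF4 dye for 2 hrs at RT, then fluorescence was read.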

Assay [3] has as its target Glucocorticoid receptor (Homo sapiens) (UniProt P04150). In words: qHTS assay for small molecule antagonists of glucocorticoid receptor signaling (AID 588533; active means well fitted inhibition curve with a large enough effect in the signal ratio, with a control signal flat, not every such curve was filed as active; the % refers to the signal ratio;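 further: cells stimulated with 2 nM dexamethasone as agonist; on the % scale 0 is the no-effect control and ±100 the full control effect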). A digest of the protocol:
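Antagonist-mode qHTS: compound titrations added to GRE-bla HeLa cells, then dexamethasone 2 nM final; 18 h, 37 C. CCF4 FRET fluorescence normalized to dexamethasone and DMSO; IC50 from Hill fit.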
A general note: qHTS replaces the single test concentration by a dilution series.

For assay [4], the target named is Peroxisome proliferator-activated receptor delta (Homo sapiens) (UniProt Q03181). The experiment in a line: qHTS assay for small molecule agonists of peroxisome proliferator-activated receptor delta signaling (AID 588534).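 Further: 0% = DMSO basal wells and 100% = positive control agonist at 10 µM.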 An outline of the steps:
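Fluorescence from CCF4 substrate cleavage by beta-lactamase reporter, read 2 hrs at RT, measured agonist activity. Compounds were tested with 18 hrs exposure at 37 C. Concentration-response data fitted to Hill equation.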

For assay [5], the target named is Peroxisome proliferator-activated receptor gamma (Homo sapiens) (UniProt P37231). In words: qHTS assay for small molecule agonists of peroxisome proliferator-activated receptor gamma signaling (AID 588536; active means well fitted curve in the direction sought with a large enough effect in the signal ratio, with a control signal flat, not every such curve was filed as active; the % refers to the signal ratio;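 further: 0% = DMSO basal wells and 100% = rosiglitazone at 2 µM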). A digest of the protocol: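 Ratiometric blue/green fluorescence (405 nm excitation; 460 and 530 nm emission) from CCF4-loaded HEK293 reporter cells serves as signal. Exposure to test compounds lasts 16 h at 37 C in medium containing 1% charcoal/dextran-treated serum.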
Sequence of Peroxisome proliferator-activated receptor gamma (Homo sapiens) (P37231 whole entry, looked up): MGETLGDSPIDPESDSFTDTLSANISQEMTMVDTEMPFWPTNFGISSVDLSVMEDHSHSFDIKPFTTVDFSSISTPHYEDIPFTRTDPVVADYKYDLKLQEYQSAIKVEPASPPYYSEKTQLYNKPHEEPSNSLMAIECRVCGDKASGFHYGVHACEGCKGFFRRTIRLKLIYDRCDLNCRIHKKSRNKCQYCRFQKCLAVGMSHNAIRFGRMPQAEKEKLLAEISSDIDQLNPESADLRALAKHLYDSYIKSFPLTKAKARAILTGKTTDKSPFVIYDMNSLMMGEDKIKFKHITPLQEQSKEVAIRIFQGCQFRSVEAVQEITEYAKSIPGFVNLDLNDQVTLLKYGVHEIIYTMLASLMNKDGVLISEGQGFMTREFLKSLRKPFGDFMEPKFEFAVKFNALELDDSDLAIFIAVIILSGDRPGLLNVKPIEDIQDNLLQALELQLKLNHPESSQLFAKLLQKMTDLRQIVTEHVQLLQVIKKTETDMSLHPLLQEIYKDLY

The target is the same in assay [6]. The experiment in a line: qHTS assay for small molecule antagonists of peroxisome proliferator-activated receptor gamma signaling (AID 588537; active means well fitted inhibition curve with a large enough effect in the signal ratio, with a control signal flat, not every such curve was filed as active; the % refers to the signal ratio;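 further: reporter cells co-stimulated with 50 nM rosiglitazone agonist during compound treatment; % of control where 0% means no effect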). An outline of the steps:
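We seeded GeneBLAzer HEK293 reporter cells at 3000 per well, allowed 6-6.5 h attachment at 37 C, then co-treated with test compound titrations and 50 nM rosiglitazone overnight (16 h). Inhibition was quantified from 460/530 nm emission ratios.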

The target in assay [7] is Vitamin D3 receptor (Homo sapiens) (UniProt P11473). In words: qHTS assay for small molecule antagonists of vitamin D receptor signaling (AID 588541).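 Further: receptor activated by calcitriol during compound treatment; series mostly up to about 77 µM; on the % scale 0 is the no-effect control and ±100 the full control effect.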 An outline of the steps: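 VDR-UAS-bla HEK293T cells (2000/well, 2% charcoal-stripped FBS) were treated with titrated compounds plus 1-alpha,25-dihydroxyvitamin D3 (50 nM or 3 nM final) for 16 h at 37 C. CCF4 beta-lactamase fluorescence was read; Hill fits gave IC50.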
Sequence of Vitamin D3 receptor (Homo sapiens) (P11473 whole entry, looked up): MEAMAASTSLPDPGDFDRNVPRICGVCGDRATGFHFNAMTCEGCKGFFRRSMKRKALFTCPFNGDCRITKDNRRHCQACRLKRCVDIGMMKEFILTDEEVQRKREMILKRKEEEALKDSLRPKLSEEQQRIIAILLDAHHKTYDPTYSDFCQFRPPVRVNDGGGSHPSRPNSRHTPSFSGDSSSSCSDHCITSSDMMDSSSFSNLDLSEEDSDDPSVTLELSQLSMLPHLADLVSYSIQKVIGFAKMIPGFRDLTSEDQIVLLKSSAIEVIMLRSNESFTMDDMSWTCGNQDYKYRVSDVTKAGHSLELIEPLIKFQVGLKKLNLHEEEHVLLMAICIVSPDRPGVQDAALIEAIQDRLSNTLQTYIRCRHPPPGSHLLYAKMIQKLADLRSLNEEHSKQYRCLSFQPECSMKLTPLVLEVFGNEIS

Assay [8] is described as follows: qHTS assay for small molecule agonists of retinoid X receptor alpha signaling (AID 588544).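 On activation: 0% = DMSO basal wells and 100% = reference agonist.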 As to conditions: HEK293T RXRa-UAS-bla, beta-lactamase reporter, 18 h; 530 nm emission.
The target of assay [9] is Retinoic acid receptor RXR-alpha (Homo sapiens) (UniProt P19793). Described as above.
Sequence of Retinoic acid receptor RXR-alpha (Homo sapiens) (P19793 whole entry, looked up): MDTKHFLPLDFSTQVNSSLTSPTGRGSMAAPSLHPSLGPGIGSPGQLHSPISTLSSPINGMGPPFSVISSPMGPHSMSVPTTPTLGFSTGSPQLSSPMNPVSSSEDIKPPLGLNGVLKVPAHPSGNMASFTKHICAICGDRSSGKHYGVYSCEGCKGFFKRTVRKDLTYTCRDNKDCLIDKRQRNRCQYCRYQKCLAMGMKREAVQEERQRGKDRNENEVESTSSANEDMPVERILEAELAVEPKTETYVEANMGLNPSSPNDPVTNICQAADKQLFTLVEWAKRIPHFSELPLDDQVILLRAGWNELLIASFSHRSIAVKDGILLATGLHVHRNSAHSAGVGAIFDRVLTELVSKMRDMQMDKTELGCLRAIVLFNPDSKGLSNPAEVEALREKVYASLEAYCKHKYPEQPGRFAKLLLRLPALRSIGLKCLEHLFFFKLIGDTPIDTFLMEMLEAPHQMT
The target of assay [10] is Thyroid hormone receptor beta (Homo sapiens) (UniProt P10828). The experiment in a line: qHTS assay for small molecule agonists of thyroid hormone receptor beta signaling (AID 588545).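 Further: 0% = DMSO only and 100% = 10 nM T3.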 A digest of the protocol:
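TR-UAS-bla GripTite HEK 293 cells (2500/well, medium with 2% charcoal/dextran FBS) were treated in agonist mode for 18 h at 37 C, titrated. Beta-lactamase was read by CCF4 ratio after 2 h; normalized to 10 nM T3 (100%) and DMSO, Hill-fitted for EC50 and efficacy.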

Assay [11] in a line: qHTS assay for small molecule antagonists of retinoid X receptor alpha signaling (AID 588546; active means well fitted inhibition curve with a large enough effect in the signal ratio, with a control signal flat, not every such curve was filed as active; the % refers to the signal ratio;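 further: cells stimulated with 9-cis-retinoic acid as agonist; on the % scale 0 is the no-effect control and ±100 the full control effect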). Conditions: HEK293T RXRa-UAS-bla, beta-lactamase ratio, antagonist mode; measured here: W530 green channel, cytotoxicity proxy. A digest of the protocol:
(§1)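 Beta-lactamase reporter inhibition, read as CCF4 fluorescence ratio (ex 405, em 460/530 nm) after 2 h at RT. HEK293T UAS-bla cells, 2500/well, were stimulated with 9-cis-RA at 500 or 100 nM final alongside test compound for 18 h at 37 C.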

The target of assay [12] is Retinoic acid receptor RXR-alpha (Homo sapiens) (UniProt P19793). The assay is described as above. Conditions: HEK293T RXRa-UAS-bla, beta-lactamase ratio, antagonist mode. An outline of the steps:
as §1

The target in assay [13] is Thyroid hormone receptor beta (Homo sapiens) (UniProt P10828). The experiment in a line: qHTS assay for small molecule antagonists of thyroid hormone receptor beta signaling (AID 588547; active means well fitted inhibition curve with a large enough effect in the signal ratio, with a control signal flat, not every such curve was filed as active; the % refers to the signal ratio). As to conditions: TR-UAS-bla HEK293, beta-lactamase ratio, antagonist mode, 18 h. An outline of the steps: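 TR-UAS-bla GripTite HEK293 cells in 2% charcoal/dextran FBS medium were preincubated 4 h at 37 C, given compound (0.59 nM to 92 uM) plus 0.4 nM T3 (final) for 18 h, then CCF4 for 2 h at RT; Hill fit gave IC50.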
Sequence of Thyroid hormone receptor beta (Homo sapiens) (P10828 whole entry, looked up): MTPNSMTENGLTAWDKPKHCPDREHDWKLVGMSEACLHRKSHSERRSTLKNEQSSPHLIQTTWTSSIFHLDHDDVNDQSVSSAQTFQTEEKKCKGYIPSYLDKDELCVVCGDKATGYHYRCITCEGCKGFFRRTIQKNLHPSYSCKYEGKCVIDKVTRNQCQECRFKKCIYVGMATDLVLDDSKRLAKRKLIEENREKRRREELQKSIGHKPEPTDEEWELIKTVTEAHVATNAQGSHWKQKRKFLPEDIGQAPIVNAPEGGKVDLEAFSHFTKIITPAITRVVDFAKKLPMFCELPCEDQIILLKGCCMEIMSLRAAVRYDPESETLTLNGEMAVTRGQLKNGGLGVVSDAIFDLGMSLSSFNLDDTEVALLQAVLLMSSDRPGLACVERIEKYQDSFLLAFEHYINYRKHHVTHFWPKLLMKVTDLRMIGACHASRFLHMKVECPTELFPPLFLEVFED

A short description of assay [14]: qHTS assay for environmental chemicals that activate the Aryl hydrocarbon Receptor (AhR) signaling pathway (AID 651777; active means well fitted curve in the direction sought with a large enough effect; an effect the other way counts as inactive or inconclusive; further: nearly all actives have a fitted effect of over 15% in size; further: potency means the concentration at half of the fitted maximal effect; on activation: % of control where 0% means no effect). Conditions: 1A2-DRE human hepatoma cells, luciferase, 24 h; activation: stronger effect = higher value. An outline of the steps:
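Luminescence (One-Glo, 30 min, room temperature) reports AhR-driven luciferase in stably transfected human hepatoma cells bearing DRE and CYP1A2 promoter. Cells (1,200/well) were treated with compound for 24 hr at 37 C in qHTS format.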

In assay [15] the target is Peroxisome proliferator-activated receptor alpha (Homo sapiens) (UniProt Q07869). The experiment in a line: qHTS assay for small molecule agonists of the peroxisome proliferator-activated receptor alpha (PPARalpha) signaling pathway (AID 651778; active means well fitted curve in the direction sought with a large enough effect; an effect the other way counts as inactive or inconclusive; further: % of control where 0% means no effect). As to conditions: PathHunter PPARalpha complementation, chemiluminescence, 6 h; max response: stronger effect = higher value. An outline of the steps:
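Cells plated at 2,000/well and held overnight at 37 C, 5% CO2, then compound added by pin tool for 6 hr; after PathHunter detection reagent and 60 min at room temperature, chemiluminescence from enzyme complementation was read.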

Assay [16] in a line: qHTS assay for small molecule agonists of the antioxidant response element (ARE) signaling pathway measured by Nrf2-dependant transcriptional activity - cell viability counter screen (AID 720653; active means well fitted curve in the direction sought with a large enough effect in the repeat runs; an effect the other way counts as inactive or inconclusive; further: on the % scale 0 is the no-effect control and ±100 the full control effect). As to conditions: ARE-bla HepG2 viability, CellTiter-Glo ATP luminescence, 16 h; max response: stronger effect = lower value. A digest of the protocol: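 ARE-bla HepG2 cells (2,000/well) rested 5 hrs at 37C/5% CO2, then exposed to compounds in DMSO for 16 hrs. Viability was read in the same wells as intracellular ATP by luminescence, 30 min at room temperature after reagent addition.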

Assay [17] is described as follows: qHTS assay for cell viability of HEK293 cells (AID 743288; active means well fitted curve in the direction sought with a large enough effect; an effect the other way counts as inactive or inconclusive; further: on the % scale 0 is the no-effect control and ±100 the full control effect; nearly all actives have a fitted effect of over 50% in size). Conditions: ATP luminescence (CellTiter-Glo), 18 h; max response: stronger effect = lower value. A digest of the protocol:
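Parental HEK293 cells were seeded at 2,000 cells/well, rested at least 5 h at 37 C, then exposed to compounds in DMSO for 18 h at 37 C. Viability was read as ATP-dependent luciferase luminescence after 30 min at room temperature.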

Assay [18] can be described thus: qHTS assay for small molecule activators of the p53 signaling pathway (AID 651743; active means well fitted activation curve with a large enough effect in the signal ratio, not every such curve was filed as active; the % refers to the signal ratio; further: series mostly up to about 92 µM; % of control where 0% means no effect). As to conditions: HCT-116 p53RE-bla, beta-lactamase FRET ratio, 16 h; activation: stronger effect = higher value. A digest of the protocol:
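Cell-based beta-lactamase reporter (p53 response elements, HCT-116 background). After a 5-hour preincubation, cells received compound for 16 hours at 37 C; substrate development ran 2 hours at room temperature.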

The nature of assay [19]: qHTS assay for small molecule agonists of the antioxidant response element (ARE) signaling pathway measured by Nrf2-dependant transcriptional activity (AID 720636; active means well fitted curve in the direction sought with a large enough effect in the repeat runs; an effect the other way counts as inactive or inconclusive; further: % of control where 0% means no effect). An outline of the steps: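 Nrf2-dependent transcription read as ONE-Glo luciferase signal from ARE-luc HepG2 reporter cells after 16 hr compound treatment at 37 C, 5% CO2, in assay medium with 1% dialyzed FBS.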

The nature of assay [20]: qHTS assay for cell viability of the p53RE-bla HCT-116 cell line (AID 743292; active means well fitted curve in the direction sought with a large enough effect; an effect the other way counts as inactive or inconclusive; further: on the % scale 0 is the no-effect control and ±100 the full control effect; nearly all actives have a fitted effect of over 55% in size). A digest of the protocol:
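ATP-based luminescent viability (CellTiter-Glo, 30 min RT) after 16 h compound treatment at 37 C of p53RE-bla HCT-116 cells, seeded at 4,000 cells/well and rested 5 h before dosing.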

Sequence of Glucocorticoid receptor (Homo sapiens) (P04150 whole entry, looked up): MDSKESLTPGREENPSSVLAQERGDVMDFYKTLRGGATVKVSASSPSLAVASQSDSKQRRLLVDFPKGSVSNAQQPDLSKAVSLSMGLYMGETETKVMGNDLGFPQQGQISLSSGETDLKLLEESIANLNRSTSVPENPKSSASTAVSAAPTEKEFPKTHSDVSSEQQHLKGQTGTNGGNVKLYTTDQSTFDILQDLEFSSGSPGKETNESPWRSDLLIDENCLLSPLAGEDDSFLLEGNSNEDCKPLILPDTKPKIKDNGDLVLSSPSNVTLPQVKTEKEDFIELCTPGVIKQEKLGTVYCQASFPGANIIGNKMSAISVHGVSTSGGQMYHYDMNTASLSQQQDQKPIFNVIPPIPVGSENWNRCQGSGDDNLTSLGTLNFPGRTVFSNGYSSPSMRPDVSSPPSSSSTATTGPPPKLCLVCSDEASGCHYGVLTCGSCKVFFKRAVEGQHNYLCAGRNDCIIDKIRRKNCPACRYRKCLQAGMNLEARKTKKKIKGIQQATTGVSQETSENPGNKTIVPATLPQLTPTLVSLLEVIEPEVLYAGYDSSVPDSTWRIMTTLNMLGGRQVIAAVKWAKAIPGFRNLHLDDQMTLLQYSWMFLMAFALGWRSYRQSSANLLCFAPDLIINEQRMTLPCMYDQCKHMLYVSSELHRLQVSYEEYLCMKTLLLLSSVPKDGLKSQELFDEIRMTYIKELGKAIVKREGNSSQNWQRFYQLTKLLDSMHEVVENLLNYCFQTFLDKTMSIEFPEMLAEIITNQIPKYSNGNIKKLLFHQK
Sequence of Peroxisome proliferator-activated receptor alpha (Homo sapiens) (Q07869 whole entry, looked up): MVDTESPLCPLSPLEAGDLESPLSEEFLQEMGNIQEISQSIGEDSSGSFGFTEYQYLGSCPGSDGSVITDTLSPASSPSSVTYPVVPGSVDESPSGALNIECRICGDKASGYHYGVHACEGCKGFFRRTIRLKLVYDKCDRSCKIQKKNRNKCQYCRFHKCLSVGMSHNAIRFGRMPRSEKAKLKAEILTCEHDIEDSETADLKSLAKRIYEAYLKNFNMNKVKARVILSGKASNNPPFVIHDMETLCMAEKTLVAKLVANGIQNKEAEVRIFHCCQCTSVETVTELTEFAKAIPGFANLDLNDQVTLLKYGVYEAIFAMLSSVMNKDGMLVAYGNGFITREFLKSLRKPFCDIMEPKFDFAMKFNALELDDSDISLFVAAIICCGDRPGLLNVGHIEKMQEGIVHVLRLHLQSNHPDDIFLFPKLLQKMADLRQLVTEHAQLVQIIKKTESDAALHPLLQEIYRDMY
Sequence of Peroxisome proliferator-activated receptor delta (Homo sapiens) (Q03181 whole entry, looked up): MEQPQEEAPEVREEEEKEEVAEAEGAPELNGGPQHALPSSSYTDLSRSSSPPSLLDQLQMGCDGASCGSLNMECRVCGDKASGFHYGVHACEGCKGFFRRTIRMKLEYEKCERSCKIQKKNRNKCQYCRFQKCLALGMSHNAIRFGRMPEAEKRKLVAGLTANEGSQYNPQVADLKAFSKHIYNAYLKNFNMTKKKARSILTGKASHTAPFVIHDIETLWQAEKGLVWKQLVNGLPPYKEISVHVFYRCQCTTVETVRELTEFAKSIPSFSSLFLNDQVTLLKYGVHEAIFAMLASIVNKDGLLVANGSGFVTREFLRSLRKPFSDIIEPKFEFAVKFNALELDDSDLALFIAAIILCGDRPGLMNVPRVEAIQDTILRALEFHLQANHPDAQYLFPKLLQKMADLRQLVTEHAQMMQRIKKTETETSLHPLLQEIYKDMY
Sequence of Estrogen receptor (Homo sapiens) (P03372 whole entry, looked up): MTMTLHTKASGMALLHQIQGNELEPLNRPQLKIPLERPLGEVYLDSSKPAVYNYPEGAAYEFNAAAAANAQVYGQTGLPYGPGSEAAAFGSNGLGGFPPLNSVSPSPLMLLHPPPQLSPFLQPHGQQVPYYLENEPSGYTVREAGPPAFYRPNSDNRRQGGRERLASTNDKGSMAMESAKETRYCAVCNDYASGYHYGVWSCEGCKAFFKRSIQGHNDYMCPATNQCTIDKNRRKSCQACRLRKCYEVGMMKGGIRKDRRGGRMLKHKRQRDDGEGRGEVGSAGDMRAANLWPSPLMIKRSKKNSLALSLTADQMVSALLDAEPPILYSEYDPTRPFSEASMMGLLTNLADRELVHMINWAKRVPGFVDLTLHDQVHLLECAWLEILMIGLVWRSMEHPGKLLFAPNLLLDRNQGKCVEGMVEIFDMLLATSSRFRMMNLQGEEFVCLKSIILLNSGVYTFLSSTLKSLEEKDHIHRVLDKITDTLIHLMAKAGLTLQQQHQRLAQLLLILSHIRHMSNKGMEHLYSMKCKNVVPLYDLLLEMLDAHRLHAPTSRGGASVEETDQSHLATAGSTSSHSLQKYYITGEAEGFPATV

As for `CCOC(=O)Nc1cccc(OC(=O)Nc2ccccc2)c1`, the Potency result in assay [1], in assay [2], in assay [3], in assay [5], in assay [6] and in [7] was “inactive” each time. The Potency result in [9] and in assay [10] was “inactive” throughout. Moreover, the outcome in assay [4] was inactive. Moreover, the max response in assay [8] was 2.58%; in assay [11], 0.0057%; in assay [12] it was -20.8% (inactive); in [15], -0.828% (inactive); in [16], -18.4% (inactive); in [17], -5.43% (inactive). In addition, in assay [13], the activity change % (negative = inhibition) was 5.59% (inactive). In addition, the Potency in assay [14] was 44.7 µM (active).
Regarding `CCNP(=S)(OC)O/C(C)=C/C(=O)OC(C)C` (stereo not given), the Potency result in assay [1], in assay [2], in assay [3], in assay [5], in assay [6] and in assay [7] was “inactive” in each case. Besides, the Potency entry in assay [9], in assay [10], in [19] and in assay [20] was “inactive” in each case. Moreover, the max response in assay [8] was -7.51%; in assay [11], -11.8%; in [12] it was 3.14% (inactive); in assay [15] it was -0.524% (inactive); in assay [16], -7.95% (inactive); in assay [17], -5.26% (inactive). Moreover, in assay [18], the activation is -1.45% (inactive).
With `CCOP(=S)(OCC)Oc1ccc(S(C)=O)cc1` (stereo not given), the Potency result in [1], in assay [2], in assay [5], in assay [6], in [7] and in assay [9] was “inactive” each time. In addition, the Potency entry in [10] and in assay [20] was “inactive” throughout. Besides, the compound was classed as inactive in assay [4]. Further, the max response was -0.202% in [8]; -3.81% in [11]; -34.4% (inactive) in assay [12]; -1.54% (inactive) in assay [15]; 6.57% (inactive) in [16]; -11.8% (inactive) in assay [17]. For the same compound, the activity change % (negative = inhibition) in [13] was -4.14% (inactive). In assay [14], the activation was 14.8% (inactive).
On to `CC(C)(C)C(=O)[C@H](Oc1ccc(Cl)cc1)n1cncn1`, for which the Potency entry in assay [1], in [2], in [3], in [5], in assay [6] and in [7] was “inactive” throughout. Moreover, the Potency result in assay [9], in assay [10] and in assay [19] was “inactive” in each case. Moreover, the compound was called inactive in assay [4]. For the same compound, the max response in assay [11] is 20.1%; in assay [12], -22% (inactive); in assay [15], -2.36% (inactive); in assay [16], -6.65% (inactive); in assay [17] it was -16.1% (inactive). In [13], the activity change % (negative = inhibition) was -10.2% (inactive). For the same compound, the activation is -5.19% (inactive) in [18] and 3.75% (inactive) in [14].
For the compound `CCCCC(C#N)(Cn1cncn1)c1ccc(Cl)cc1` (stereo not given), the Potency entry in assay [1], in [2], in [3], in [5], in assay [9] and in assay [10] was “inactive” in each case. Besides, the Potency entry in assay [19] and in assay [20] was “inactive” throughout. Besides, in [4], the compound was classed as inactive. The max response in assay [8] was 3.82%; in assay [11], 7.2% and 4.81%; in [15], -2.63% (inactive) and 1.11% (inactive); in assay [17], -11.8% (inactive) and -12.8% (inactive). Moreover, the activity change % (negative = inhibition) in assay [13] was 6.16% (inactive) and 3.62% (inactive). Besides, the activation was -3.98% (inactive) in [18] and -0.211% (inactive) in [14].
